Results on 40 compounds are retold here after ChEMBL document CHEMBL3433997, “St. Jude Leishmania screening dataset” (2016).

The experiment addresses Hexose transporter 1 (Plasmodium falciparum) (UniProt O97467). Description: ST_JUDE_LEISH: Cytotoxicity at 2uM final concentration against transgenic Leishmania Mexicana promastigotes LmPfHT that are glucose transport deficient and complemented with the Plasmodium falciparum hexose transporter. Activity is measured by DNA content using SYBR green in vitro. It is filed as functional.
With `CN(C)c1ccc(-c2nc3cc(N)ccc3[nH]2)cc1`, the inhibition amounted to 3.58%.
Take `CCCCc1ccc(C(=O)NC2CCN(C[C@H](O)c3ccnc4ccc(OC)cc34)CC2)cc1`: the inhibition worked out at 65.3%.
As to `CCc1nc2ccc(C(=O)OC)nc2n1Cc1ccc2oc(-c3ccccc3N)c(Br)c2c1`, the inhibition turned out to be 2.33%.
The value for `Cc1nc(C)c(-c2ccc(Br)cc2)c(O)c1Br` was -1.35%; that for `CCc1ccc2c(c1O)CCN(C)C2Cc1ccccc1Cl` (stereo not given) was 5.29%.
Consider `COc1ccc(Nc2ncc3c(-c4ccc(NC(=O)c5cccc(C(F)(F)F)c5)cc4)c[nH]c3n2)cc1OC`, for which the inhibition was -0.05%.
The value for `O=C(CN1CCN(C(=O)c2ccco2)CC1)Nc1ccc(Br)cc1Cl` was -1.31%; that for `Cc1c(-c2cccc(CNCCc3ccc(Cl)cc3)c2)cnc(N)c1C` was -2.81%; that for `Nc1c(Cl)cc(C(O)CNCCCCCOCCc2ccccc2)cc1C(F)(F)F` (stereo not given) was 4.17%.
For `CC1CN(Cc2ccc(-c3ccc(-c4nc5ccccc5[nH]4)cc3)cc2)CC(C)O1` (stereo not given), the inhibition was 6.82%.
Consider `CC(C)CCN1CCCN(Cc2cccc(NC(=O)c3ccc(-c4ccccc4)cc3)c2)CC1`, for which the inhibition came to 0.14%.
On to `Clc1cc(Cl)c2cc(CNCCCNc3ccc4ccccc4n3)[nH]c2c1`, for which the inhibition came to 0.95%.
The value for `Cc1cc(Nc2ccncc2)n2nc(C)c(-c3ccc(Cl)cc3)c2n1` was 9.35%; that for `COC(=O)c1cccc(NC(=O)NC2CCN(c3ccnc(Nc4cc(OC)c(OC)c(OC)c4)n3)C2)c1` (stereo not given) was 6.39%; that for `CCCCNCc1ccc(-c2nc(CN(CCCn3ccnc3)C(=O)Nc3ccc(CC)cc3)cs2)cc1` was 6.29%.
For the compound `COC(=O)c1ccc(NC(=O)c2ccc(CCN3CCC(c4nc(COCC(F)(F)F)c(-c5ccc(F)cc5)o4)CC3)cc2)cc1`, the inhibition worked out at 3.11%.
On to `Cc1cccc(C(=O)Nc2ccnc(N3CCC(N(C)Cc4cccc(C#N)c4)CC3)c2)c1`, for which the inhibition came out at 5.56%.
Consider `Cc1cccc2nc(-c3cccc(-c4ccc(NC(=O)Nc5ccc(Cl)cc5)cc4)c3)[nH]c12`, for which the inhibition worked out at 5.13%.
As for `CCOC(=O)N1CCN(CCCNc2c3ccccc3nc3ccccc23)CC1`, the inhibition stood at 4.08%.
Regarding `CC(C)OC(=O)c1ccc(NC(=O)N[C@@H](Cc2ccc(O)cc2)C(=O)NC2CCC(CCN3C4CCC3c3ccccc34)CC2)cc1` (stereo not given in full), the inhibition stood at 2.7%.
Take `Cc1ccc(Nc2nccc(Nc3ccc4c(C)n[nH]c4c3)n2)cc1F`: the inhibition turned out to be 4.19%.
As to `CNC(=O)c1cc(S(=O)(=O)Nc2ccc(OC)cc2)cs1`, the inhibition was 0.9%.
As for `CCN(C)C(=O)n1ncc2c3c(N)nc(N)nc3ccc21`, the inhibition came to 4.56%.
The value for `NC(=O)C1CCN(Cc2cccc(-c3cccc(-c4nc5cc(F)ccc5[nH]4)c3)c2)CC1` was 1.68%.
The value for `CC(C)C(NC(=O)Cc1cccc2ccccc12)C(=O)Nc1cccc(C#N)c1` (stereo not given) was 3.27%; that for `Nc1nccc2ccc(-c3ccnc(NCc4cccnc4)n3)cc12` was 7.15%; that for `COc1ccc(CN2C(=S)N(Cc3ccccc3)C(=O)C2CC(=O)Nc2ccccc2)cc1OC` (stereo not given) was -0.87%.
For `Cc1ccc(Cn2nc(Cl)c(N3CCCNCC3)cc2=O)cc1NC(=O)Nc1ccc(-c2ccccc2)cc1`, the inhibition turned out to be 1.72%.
Take `COc1ccc2ccccc2c1CCCCN1CCN(CC(c2ccc(F)cc2)N2CCN(C3CCCC3)CC2)CC1` (stereo not given): the inhibition was 4.07%.
On to `COc1ccc(C=C2SC(=N)N(c3ccccc3OC)C2=O)cc1`, for which the inhibition turned out to be 5.54%.
`Fc1ccc2[nH]c(-c3cccc(-c4ccc(CNCCN5CCNCC5)cc4)c3)nc2c1`: the inhibition is -0.52%.
In the case of `O=C(N[C@H]1CCN(Cc2ccc(OCCCN3CCCCC3)cc2)C1)c1cc(Cl)cc(Cl)c1`, the inhibition was found to be 7.28%.
Regarding `Oc1cc(Nc2ccnc3cc(-c4ccc(CN5CCCCC5)o4)c(Cl)cc23)c(Cl)cc1F`, the inhibition came to 1.8%.
Take `COc1ccc2c(c1)CC(C)(C)NC2CCCCCCCCC1NC(C)(C)Cc2cc(OC)ccc21` (stereo not given): the inhibition is 2.26%.
With `COc1cccc(C=NN=c2cc(C)[nH]c3ccccc23)c1`, the inhibition came out at 3.07%.
For `Oc1ccc2ccccc2c1CNC1CCCCCC1`, the inhibition came to 1.51%.
The value for `CCc1cn2c3c(cc(C(=O)N[C@@H](Cc4ccccc4)[C@H](O)CNC4CCOCC4)cc13)N(C(C)C)S(=O)(=O)CC2` was 3.8%; that for `Oc1cc(Nc2ccnc3ccc(I)cc23)c(F)cc1Cl` was 1.05%.
As to `Cc1cccc2nc(-c3cccc(-c4ccc(NC(=O)c5c[nH]cn5)cc4)c3)[nH]c12`, the inhibition was -0.73%.
Regarding `Cc1cc(N[C@@H](Cc2ccccc2)C(=O)NC2CCCC2)nc(NCCOc2ccccc2)n1`, the inhibition is -1.48%.

By inhibition is commonly meant the change of the read-out against control, counted positive when it falls.
